Drawing on PubChem BioAssay (NCI), this text covers growth for 40 compounds.

The panel holds about 83,000 compounds, 20% with a hit somewhere; the sample as a whole holds those more often.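 Testing used 96-well plates and a 48-hour single-concentration exposure. Example: -40 means 40% of the starting cells died.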 Values without a mark were called inactive. The source made the active and inactive calls.

In the assay the test system is IGROV1 ovarian. As to the kind of experiment: NCI-60 one-dose screen, 48 h (100 = growth as untreated, 0 = no growth, -100 = all killed). The settings on record: 10 µM unless noted. Here is the method:
Growth inhibition of the IGROV1 human tumor cell line is measured as a screen for anti-cancer activity. Cells are grown in 96 well plates and exposed to the test compound for 48 hours. Compounds are tested at a single concentration, which is 10^-5 M for most compounds. The reported endpoint is percent growth (GI% or GIPRCNT), where numbers from 0 - 100% represent growth inhibition, and numbers from -100% - 0 represent cell death. For example, a value of 40 represents 60% growth inhibition. A value of 0 means no net growth occurred over the course of the experiment. A value of -40 indicates 40% of cells at the beginning of the experiment died by the end of the experiment. A value of -100 means all cells are dead at the end of the experiment.
NCI-60 Human Tumor Cell Lines Screen was performed using the standard one-dose NCI protocol, which is described in more detail at https://dtp.cancer.gov/discovery_development/nci-60/default.htm.
Compounds with GIPRCNT values below 10 were considered active. Activity score was based on GIPRCNT using the following formula: […]
Score is 0 for GIPRCNT values of 100 or above, 50 for GIPRCNT values of 0, and 100 for GIPRCNT values of -100.
As for `O=C(c1ccc(Cl)cc1)c1ccc(Cl)cc1`, the growth is 124%. Regarding `Nc1nc2c(nnn2Cc2ccc(Cl)c(Cl)c2)c(=O)[nH]1`, the growth was 100%.

With `C=C1CC[C@@H]2[C@](C)(COC(C)=O)[C@H](OC(C)=O)CC[C@@]2(C)[C@@H]1CC(NCc1ccccc1)C1=CCOC1=O` (stereo not given in full), the growth was 62.9%. In the case of `CC[C@H]1CN2CCc3cc(OC)c(OC)cc3C2C[C@@H]1CC1NCCc2cc(OC)c(OC)cc21` (stereo not given in full), the growth was -22.9% (active). In the case of `NC(=O)c1cc(Br)cc(Br)c1NS(=O)(=O)c1ccccc1`, the growth is 94.9%. In the case of `COc1cc(/C=C2\SC(N3CCCCC3)=NC2=O)ccc1OCCCCCCOc1ccc(/C=C2\SC(N3CCCCC3)=NC2=O)cc1OC` it was 19.5%; in that of `COc1ccc(NC(=O)c2ccc(-c3ccccc3)cc2)c(C(N)=O)c1`, 102%; in that of `CC(C)=CCCC(C)c1ccc(C)c2c1OCN(CC1CCNCC1)C2` (stereo not given), 78.7%. Consider `COC(=O)CC1=C(c2ccc([N+](=O)[O-])cc2)CCC1=O`, for which the growth was 127%. In the case of `COc1ccc(-c2cc(-c3cccnc3)nc3sc(C(=O)Nc4ccccc4)c(N)c23)cc1OC` it was 68.9%. In the case of `CC1CN(CC(O)c2ccc(Br)cc2)CCO1` (stereo not given) it was 109%; in that of `COc1cc(/C(Cl)=C/C=C/C(=O)c2c(C)[n+]([O-])c3ccc(Cl)cc3[n+]2[O-])cc(OC)c1OC`, 37.2%. Turning to `N/C(=N\c1nc2ccccc2s1)NC(=O)Nc1ccccc1Cl`, the growth is 20.8%. As to `COc1cc(OC)c2c(c1Cl)O[C@]1(C2=O)C(OCc2ccccc2)=CC(=O)C[C@H]1C`, the growth is 3.14% (active).

Regarding `Clc1ccc(C2=NN(c3ccc(Cl)cc3)C(c3cccc(Nc4ccnc5cc(Cl)ccc45)c3)C2)cc1` (stereo not given), the growth was 75.4%. Consider `Cc1sc2nc(N3CCCCC3)[nH]c(=O)c2c1C`, for which the growth is 107%.

With `CC(NNC(=S)N1CCCCCC1)c1ccc2ccccc2n1` (stereo not given), the growth was 19.3%.

For `CCCCCCCCCCCCC1CCCC(C)C1` (stereo not given), the growth is 91.6%. Regarding `FC(F)(F)c1cc(-c2nnc3n2N=C(N2CCCC2)CS3)cc(C(F)(F)F)c1`, the growth is 87%. On to `Cc1nn(-c2ccccc2)cc1/C=C1\SC(N2CCCCC2)=NC1=O`, for which the growth is 68.1%. `O=C(O)CCC(=O)OC[C@@H](NC(=O)C(Cl)Cl)[C@H](O)c1ccc([N+](=O)[O-])cc1`: the growth is 97.2%. Turning to `Cc1sc2nc(NCc3ccccc3)[nH]c(=O)c2c1C`, the growth was 67.9%.

Consider `COc1cccc(/C=N\NC(=O)c2ccncc2)c1O`, for which the growth is 65.1%.

As to `Cc1nn(-c2ccccc2)c2nc(N)c(C3=NCCO3)nc12`, the growth was 94.4%. For `CC1c2ccccc2-c2ccccc2N1C` (stereo not given), the growth is 98.3%. In the case of `CC(=O)c1ccc(NS(=O)(=O)c2ccc([N+](=O)[O-])cc2)cc1` it was 107%. Consider `CC1CC=CCC1C1OCC(C)(C)CO1` (stereo not given), for which the growth was 101%. Next, `CCCCc1ccc(C(N)=O)nc1`: 19.4%; `Fc1ccccc1C1c2ccccc2-c2nccn21` (stereo not given): 79.6%; `O=[N+]([O-])c1ccc(NS(=O)(=O)c2ccc(Cl)c(Cl)c2)cc1`: 88.7%. In the case of `C[C@]12CC[C@H](O)CC1=CC[C@@H]1[C@@H]2CC[C@]2(C)C(c3cccnc3)=CC[C@@H]12`, the growth was 43.5%. For the compound `CCCCc1n(Cc2ccc3ccccc3c2)cc[n+]1Cc1ccc2ccccc2c1`, the growth is -57.9% (active). Next, `CCCCCc1c(C)[nH]c(/C=C2\N=C(c3ccc[nH]3)C=C2OCc2ccccc2)c1C`: -66% [100 µM] (active); `COc1cc(/C=C\C(C)=N\Nc2ccccc2)ccc1O`: 96%.

As to `COc1cc(C(=O)c2cc3c(cc2C)OCO3)cc(OC)c1OC`, the growth is 25.1%. On to `N#Cc1c(-c2ccccc2)cc(-c2ccccc2)n(CCCCC(=O)O)c1=O`, for which the growth is 102%. In the case of `COc1ccc2cc(C3=CC(=O)CCC3)ccc2c1` it was 104%; in that of `COc1cnc2c(c1)C(=O)c1c-2n(CCCNC2=NCCS2)c(=O)c2cc(F)ccc12`, 38%; in that of `C=C1CCC2C(C)(COC(=O)CC)C(OC(=O)CC)CCC2(C)C1C/C=C1/C(=O)OCC1OC(=O)CC` (stereo not given), -0.405% (active). `O=C(Nc1cccc(Cl)c1)Nc1cccc(Cl)c1`: the growth is 91.4%.
